Sampled rows, rich in hits. Any-hit rate of the full collection: about 3.8%.
KCNH2 WT inh = qHTS for Inhibitors of KCHN2 3.1: Wildtype qHTS; Voltage-gated inwardly rectifying potassium channel KCNH2 (Homo sapiens), Q12809; U2OS, BacMam KCNH2, thallium flux FluxOr; stronger effect = lower value; activity change, % at 1.84 µM; 340,000 compounds, 0.37% hits; AID 720551, 2013;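 active = maximum activity change below -70%; inconclusive = maximum activity change between -70% and -50%; inactive = maximum activity change above -50%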; also: % is scaled to controls: 0 for no effect and ±100 for the full control effect
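U2OS cells were transduced with wild-type KCNH2 virus (2.03 x 10^8 / mL) for 4 h at room temperature, then cultured overnight at 37 C. Thallium flux was read with FluxOr dye. Rate constants were normalized to DMSO controls.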
VDR inh = Inhibitors of the vitamin D receptor (VDR): qHTS; Vitamin D3 receptor (Homo sapiens), P11473; VDR-SRC2-3 peptide fluorescence polarization, 2 h; Potency, µM, for inactives: max response, negative = inhibition, actives largely listed as inhibitors; 400,000 compounds, 0.93% hits; AID 504847, 2011; also: potency is read from the fitted curve at half-maximal effect; % is scaled to controls: 0 for no effect and ±100 for the full control effect
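The screen uses fluorescence polarization to detect compounds that interfere with recruitment of the SRC2-3 coactivator peptide to VDR; plates are read after 2 h at room temperature.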
KCNH2 3.1 inh = qHTS for Inhibitors of KCHN2 3.1: Mutant qHTS. 340,000 compounds, 0.95% hits. U2OS KCNH2 3.1, thallium flux FluxOr; stronger effect = lower value. Potassium voltage-gated channel subfamily H member 2, brain isoform KCNH2 3.1 (human). activity change, % (tested at about 1.8 µM);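 active = maximum activity change below -70%; inconclusive = maximum activity change from -70% to -50%; inactive = maximum activity change above -50%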;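 also: thallium influx rate constant from kinetic fluorescence after stimulation buffer; % is scaled to controls: 0 for no effect and ±100 for the full control effect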
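U2OS cells transduced with KCNH2 3.1 mutant virus (1.77 x 10^8 /mL, 4 h), plated overnight at 37 C, loaded 45 min with FluxOr dye plus Red40 quencher. Thallium flux rate constant from kinetic reads after stimulation buffer, normalised to controls.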
PLK1 PBD block = qHTS for Inhibitors of PLK1-PDB (polo-like kinase 1 - polo-box domain): Primary Screen | Potency, µM, inactives show max response, negative = inhibition, actives largely listed as inhibitors | Serine/threonine-protein kinase PLK1 (Homo sapiens), P53350 | AID 720504, 2013 | Plk1 PBD binding of FITC phosphopeptide, fluorescence polarization | 360,000 compounds, 2.8% hits; also: potency is read from the fitted curve at half-maximal effect; series mostly up to about 57 µM; % is scaled to controls: 0 for no effect and ±100 for the full control effect; nearly all actives have a fitted effect of over 65% in size
Target sequence (P53350 whole entry, looked up, the tested form may be a part): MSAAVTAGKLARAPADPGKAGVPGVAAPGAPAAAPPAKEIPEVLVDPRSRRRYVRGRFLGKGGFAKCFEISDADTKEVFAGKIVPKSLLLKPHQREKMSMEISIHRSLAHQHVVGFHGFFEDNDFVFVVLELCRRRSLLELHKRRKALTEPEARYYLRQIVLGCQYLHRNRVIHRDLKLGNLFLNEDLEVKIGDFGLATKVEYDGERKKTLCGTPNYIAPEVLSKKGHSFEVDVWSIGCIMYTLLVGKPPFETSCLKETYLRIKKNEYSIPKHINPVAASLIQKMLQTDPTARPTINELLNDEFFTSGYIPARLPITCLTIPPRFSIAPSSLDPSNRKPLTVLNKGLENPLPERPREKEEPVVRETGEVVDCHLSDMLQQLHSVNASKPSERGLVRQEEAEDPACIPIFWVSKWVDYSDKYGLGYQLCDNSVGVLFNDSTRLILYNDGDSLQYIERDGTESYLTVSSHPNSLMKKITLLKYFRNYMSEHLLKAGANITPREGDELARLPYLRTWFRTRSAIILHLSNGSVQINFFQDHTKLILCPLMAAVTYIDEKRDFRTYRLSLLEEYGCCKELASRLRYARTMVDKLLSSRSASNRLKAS
CBFb RUNX1 block = qHTS Assay for Compounds Blocking the Interaction Between CBF-beta and RUNX1 for the Treatment of Acute Myeloid Leukemia. AID 1477, 2009. 230,000 tested, under 10 active. Potency, µM (top dose mostly 59.8 µM), for the others: at the top dose activity, negative = inhibition, usual class: inhibitors. AlphaScreen CBFb-His/RUNX1-biotin binding, biochemical; also: % of control where 0% means no effect
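Room-temperature protein-protein interaction test with 30 nM each of His-tagged CBF-beta and biotinylated RUNX1, 15 min with compound, then 90 min with nickel plus streptavidin beads. Signal read in AlphaScreen mode.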
MBNL1-CUG inh = qHTS Assay for Inhibitors of MBNL1-poly(CUG) RNA binding; Muscleblind-like protein 1 (Homo sapiens), Q9NR56; TR-FRET MBNL1-His/biotin-(CUG)12 binding, 665/545 ratio; Potency, µM (titrated, usually from 57.5 µM), for inactives: at the top dose activity change, negative = inhibition, hits mostly inhibitors; 280,000 compounds, 0.036% hits; active = well fitted inhibition curve with a large enough effect in the signal ratio, with a control signal flat, not every such curve was filed as active; inconclusive = small, poorly fitted or top-dose-only effect, or effect the other way, or a change in a side signal; inactive = no such curve, though single readings can be large or run the other way; the % refers to the signal ratio; also: potency is read from the fitted curve at half-maximal effect; % is scaled to controls: 0 for no effect and ±100 for the full control effect
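Compound titration spanned 92 nM–58 uM against the MBNL1-His/biotin-(CUG)12 complex. After 60 min at room temperature with 5 nM streptavidin-XL665 and 0.055 ng/ul terbium anti-His, ratiometric 665/545 nm emission (Ex 340 nm) normalized to controls.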
* marks the source's active call; other numbers are inactive results; ? = inconclusive; nt = no result shown; [ ] = remark or other dose. Unless noted, calls follow the shape of the dose curve; as a rule, active = well fitted curve in the direction sought with a large enough effect; inconclusive = small, poorly fitted or top-dose-only effect, or another doubt; inactive = no such curve, though single readings can be large; an effect the other way counts as inactive or inconclusive.

SMILES	KCNH2 WT inh	VDR inh	KCNH2 3.1 inh	PLK1 PBD block	CBFb RUNX1 block	MBNL1-CUG inh
Cc1ccc2c(CNCCc3ccco3)c(C(=O)O)n(Cc3ccc(F)cc3)c2c1	nt	4%	nt	nt	nt	nt
Cc1cccc(CC2S/C(=N/N=C/c3ccco3)N(c3ccccc3)C2=O)c1 (stereo unspecified)	-8	16%	-104*	-18%	8%	-7%
Cc1cccc(OCCn2c(-c3ccc(Cl)cc3)nc3ccccc3c2=O)c1	nt	-7%	nt	nt	nt	nt
CC(C)(C)C1CCc2oc3ccc(NS(=O)(=O)c4cc(Cl)ccc4Cl)cc3c2C1 (stereo unspecified)	nt	-6%	nt	nt	nt	nt
CN(C)c1oc(-c2ccccc2Cl)nc1C#N	-9	-19%	-18	-8%	-12%	0%
C=CCN1c2ccccc2[C@]23C[C@@H](C(=O)OC)N(S(=O)(=O)c4ccc(C)cc4)C2=NC(C(=O)OC)=C(C(=O)OC)[C@H]13	nt	nt	nt	nt	4%[13.1 µM]	nt
O=C(NC1CC2CCCC(C1)N2Cc1ccccc1)c1ccc([N+](=O)[O-])cc1 (stereo unspecified)	-15	-9%	-80*	3%	nt	?
COc1ccc2cc[nH]c2c1	-9	?	3	21µM*	-3%	6%
COc1ccc(Cn2c(=O)c3cccnc3n(CC(=O)Nc3c(C)cc(C)cc3C)c2=O)cc1	nt	5%	nt	nt	nt	nt
CCN1CCC(O)(/C=C/c2ccc(C(C)C)cc2)C(C(=O)/C=C/c2ccc(C(C)C)cc2)C1 (stereo unspecified)	-7	40µM*	3	-29%	nt	nt
CCCCCCCCCCCCCCCCCCc1ccc(C(=O)/C=C/C(=O)O)cc1	nt	?	nt	nt	0%	nt
COc1ccc(-c2cc(C3CCN(Cc4cccc(C(F)(F)F)c4)CC3)[nH]n2)cc1	47	-2%	nt	4%	-21%	1%
COC(=O)c1cc(=O)nc(NN=C2c3ccccc3-c3ccccc32)s1	nt	nt	nt	30µM*	nt	nt
O=C(CSc1nc(-c2cccs2)nc2cc(=O)[nH]n12)Nc1ccccc1Cl	nt	13%	nt	nt	nt	nt
COc1ccc(C(=O)NCC(=O)OCC(=O)N2CCc3ccccc32)cc1	5	-15%	-2	-9%	7%	0%
CCn1nc(NS(=O)(=O)c2ccccc2)c2cc3ccccc3nc21	-11	?	2	27µM*	nt	21%
Cc1cc2c(cc1S(=O)(=O)N1CCN(c3cccc(C)c3C)CC1)OCC(=O)N2	-2	-15%	-17	0%	nt	3%
Cc1cccc(Nc2nc(-c3ccc4c(c3)OCCO4)cs2)c1	5	-12%	-11	-8%	-10%	37%
CCOC(=O)N1CCC(NC(=O)c2ccc3c(c2)N(Cc2ccccc2)C(=O)c2ccccc2S3(=O)=O)CC1	nt	-21%	nt	nt	nt	nt
COc1ccccc1OCC(=O)Nc1nc(C)c(C)s1	18	14%	-75*	-9%	nt	2%
CC(=O)C1=C(O)C(=O)N(c2ccc(Br)cn2)C1c1ccccc1[N+](=O)[O-] (stereo unspecified)	-5	0%	-13	?	nt	?
COc1ccc(S(=O)(=O)Nc2cccc3cccnc23)c([N+](=O)[O-])c1	nt	-2%	nt	nt	nt	nt
CCOC(=O)N1CCN(C(=O)CCSc2ccc(C)cc2)CC1	-4	-19%	-1	3.4µM*	-1%	4%
CCCCc1c(O)nc(SCC(=O)NCC2CCCO2)[nH]c1=O (stereo unspecified)	1	10%	13	-7%	-8%	-5%
CN(C)C(=O)NC(Nc1cccc([N+](=O)[O-])c1)C(Cl)(Cl)Cl (stereo unspecified)	1	-22%	-28	30µM*	-1%	?
SMILES	KCNH2 WT inh	VDR inh	KCNH2 3.1 inh	PLK1 PBD block	CBFb RUNX1 block	MBNL1-CUG inh
Cc1ccc(N=Cc2cc3c(cc2[N+](=O)[O-])OCO3)cc1[N+](=O)[O-]	-1	?	-17	?	nt	nt
O=[N+]([O-])c1cc(Br)c(O)c(/C=N/Nc2nnnn2-c2cccc3ccccc23)c1	-12	?	0	13µM*	?	3%
CC(=O)c1sc2nc(C)c3c(c2c1N)CCCC3	2	6%	-12	-13%	26%	?
COc1ccc(NC(=O)c2cc3c(C)nn(-c4ccccc4)c3s2)c(OC)c1	nt	-1%	nt	nt	nt	nt
O=C(COC(=O)CSc1ccc([N+](=O)[O-])cc1)NCCCc1ccccc1	-7	71µM*	-12	8.4µM*	nt	?
CCOC(=O)CSc1nnc(Cc2ccccc2)n1-c1ccc(C)cc1	1	6%	2	-4%	4%	2%
CN(C)C(=S)N=c1ssc(=S)n1Cc1ccccc1	4	40µM*	8	?	nt	nt
O=C(CSc1nnc(-c2ccccc2)o1)c1cccc([N+](=O)[O-])c1	nt	-3%	nt	nt	nt	nt
CN(C)CCCNC(=O)C[C@H]1C[C@H](C(=O)N2CCCCC2)[C@@]2(CCc3ccccc3)c3[nH]c4ccc(Cl)cc4c3CCN2C1=O	-120*	-6%	-47	-18%	nt	nt
COc1ccc(CN2CC[C@H]3C=CCc4cccc(c43)C2)cc1	1	1%	-85*	-15%	nt	nt
CC1CC(C)CN(S(=O)(=O)c2ccc3c(c2)oc(=O)n3CC(=O)NCc2cccnc2)C1 (stereo unspecified)	-157*	0%	-2	0%	4%	-1%
CCOc1cc(CN2CCCC(C(=O)c3cccc(C(F)(F)F)c3)C2)ccc1O (stereo unspecified)	43	-16%	-47	-14%	8%	1%
COc1ccccc1CNC(=O)Cc1ccc(C)cc1	nt	6%	8	4%	9%	-5%
O=C(NC(=S)Nc1cccnc1Cl)c1ccco1	-3	0%	6	27µM*	-18%	-4%
CCc1c(C)nc(SCC(=O)N2CCCCC2CC)[nH]c1=O (stereo unspecified)	-6	?	5	24µM*	11%	-4%
Cc1ccc(NC(=S)c2ccc3ccccc3n2)c(C)c1	-5	79µM*	-3	13µM*	nt	-6%
COc1ccc(CCc2c[nH]c(=O)c3cncnc23)cc1OC	nt	-25%	nt	nt	nt	nt
O=C(NCc1ccco1)c1ccccc1Br	-8	?	-7	27µM*	2%	-2%
COc1ccc(NC(=O)c2c(NC(=O)COc3ccccc3)sc3c2CCCCC3)cc1	nt	-20%	nt	nt	nt	nt
COc1ccc(-c2nc3ccccc3n2Cc2ccc(C)cc2)cc1	-122*	13%	nt	1%	-1%	3%
